# Assay results as given in the supplement of paper PMC11732987, “Enantioselective OTUD7B fragment discovery through chemoproteomics screening and high-throughput optimisation” (Communications Chemistry, 2025).
# Values without a mark were called inactive.
# Assays:
# Experiment in all cases: log2 ratio of Biotin-Ahx-Ub-VS probe labelling (fragment/DMSO); higher = less target engagement (more negative = stronger competition), active = hit call of the paper (q ≤ 0.05, log2 ratio ≤ -1)
# Conditions in all cases: compound concentration: 200 uM; treatment time: 3 h
# ALG13 = biological target: T1, ALG13 (UniProt Q9NP73)
# T1 sequence (whole entry): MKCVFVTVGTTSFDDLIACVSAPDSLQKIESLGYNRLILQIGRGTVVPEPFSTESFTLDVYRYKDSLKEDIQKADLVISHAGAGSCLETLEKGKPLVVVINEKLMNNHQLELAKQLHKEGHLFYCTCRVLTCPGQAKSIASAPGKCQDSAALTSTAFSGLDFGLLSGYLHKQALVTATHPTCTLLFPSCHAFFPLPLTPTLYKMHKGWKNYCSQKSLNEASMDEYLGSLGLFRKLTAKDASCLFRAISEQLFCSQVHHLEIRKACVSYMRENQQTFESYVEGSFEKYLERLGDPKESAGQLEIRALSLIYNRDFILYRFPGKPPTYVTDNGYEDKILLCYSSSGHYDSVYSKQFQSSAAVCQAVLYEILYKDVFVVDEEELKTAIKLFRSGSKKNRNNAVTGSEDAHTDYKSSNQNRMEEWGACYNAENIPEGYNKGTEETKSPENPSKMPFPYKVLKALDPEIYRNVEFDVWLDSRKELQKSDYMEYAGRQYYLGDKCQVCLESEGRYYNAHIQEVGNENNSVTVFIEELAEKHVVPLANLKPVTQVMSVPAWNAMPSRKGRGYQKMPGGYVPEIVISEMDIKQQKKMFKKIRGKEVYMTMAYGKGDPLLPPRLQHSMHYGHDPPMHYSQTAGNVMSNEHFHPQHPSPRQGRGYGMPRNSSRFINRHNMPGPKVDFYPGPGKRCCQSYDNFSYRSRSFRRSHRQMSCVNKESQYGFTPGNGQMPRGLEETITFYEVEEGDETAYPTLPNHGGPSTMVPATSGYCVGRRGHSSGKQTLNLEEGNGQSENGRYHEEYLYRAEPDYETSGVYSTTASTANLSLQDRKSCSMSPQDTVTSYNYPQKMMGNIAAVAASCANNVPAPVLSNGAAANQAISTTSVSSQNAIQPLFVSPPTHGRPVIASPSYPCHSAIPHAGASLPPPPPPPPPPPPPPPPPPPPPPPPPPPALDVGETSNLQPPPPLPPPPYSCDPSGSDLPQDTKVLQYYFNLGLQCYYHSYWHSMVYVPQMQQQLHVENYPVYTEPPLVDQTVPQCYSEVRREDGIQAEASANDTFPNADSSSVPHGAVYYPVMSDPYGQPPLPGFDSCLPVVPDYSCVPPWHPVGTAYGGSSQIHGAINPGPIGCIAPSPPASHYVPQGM
# Method in brief: (§1)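 HEK293T lysate (495 µg per sample, in Tris/CHAPS/IGEPAL buffer with protease inhibitors) was exposed in triplicate for 3 h to fragment at 200 µM or to vehicle, then to Biotin-Ahx-Ub-VS at 0.5 µM final for 1 h. Labelled DUBs were enriched on NeutrAvidin, digested with LysC and trypsin, and analysed by diaPASEF LC-MS/MS. Spectronaut label-free quantities were normalised to the global median, and values are average log2 ratios of fragment over vehicle from an unpaired t-test. Only proteins with ≥2 unique peptides were used.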
# ATXN3 = ATXN3 (UniProt P54252)
# Method in brief: as §1
# BAP1 = biological target: T2, BAP1 (UniProt Q92560)
# T2 sequence (whole entry): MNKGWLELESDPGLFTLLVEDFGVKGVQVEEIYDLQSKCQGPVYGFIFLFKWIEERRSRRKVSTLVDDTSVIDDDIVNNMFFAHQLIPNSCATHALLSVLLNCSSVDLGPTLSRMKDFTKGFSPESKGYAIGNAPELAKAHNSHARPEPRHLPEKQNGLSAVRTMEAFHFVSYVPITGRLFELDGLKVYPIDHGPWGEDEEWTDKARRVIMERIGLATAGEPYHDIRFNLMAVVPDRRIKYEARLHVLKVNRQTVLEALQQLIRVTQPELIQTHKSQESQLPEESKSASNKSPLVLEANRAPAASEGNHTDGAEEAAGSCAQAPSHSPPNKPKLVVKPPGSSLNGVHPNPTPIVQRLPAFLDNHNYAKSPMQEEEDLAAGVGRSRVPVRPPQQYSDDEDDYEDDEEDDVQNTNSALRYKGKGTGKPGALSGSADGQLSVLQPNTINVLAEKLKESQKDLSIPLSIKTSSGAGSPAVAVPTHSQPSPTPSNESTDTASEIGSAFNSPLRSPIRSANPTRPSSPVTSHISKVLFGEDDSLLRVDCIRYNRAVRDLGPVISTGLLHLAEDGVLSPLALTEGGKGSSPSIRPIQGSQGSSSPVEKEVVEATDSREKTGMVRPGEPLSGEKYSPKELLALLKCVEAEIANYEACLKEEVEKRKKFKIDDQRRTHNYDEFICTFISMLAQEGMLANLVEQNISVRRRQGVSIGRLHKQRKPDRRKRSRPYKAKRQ
# Method in brief: as §1
# EIF3F = EIF3F (UniProt O00303)
# Method in brief: as §1
# EIF3H = EIF3H (UniProt O15372)
# Method in brief: as §1
# FAM105A = biological target: T3, FAM105A (UniProt Q9NUU6)
# T3 sequence (whole entry): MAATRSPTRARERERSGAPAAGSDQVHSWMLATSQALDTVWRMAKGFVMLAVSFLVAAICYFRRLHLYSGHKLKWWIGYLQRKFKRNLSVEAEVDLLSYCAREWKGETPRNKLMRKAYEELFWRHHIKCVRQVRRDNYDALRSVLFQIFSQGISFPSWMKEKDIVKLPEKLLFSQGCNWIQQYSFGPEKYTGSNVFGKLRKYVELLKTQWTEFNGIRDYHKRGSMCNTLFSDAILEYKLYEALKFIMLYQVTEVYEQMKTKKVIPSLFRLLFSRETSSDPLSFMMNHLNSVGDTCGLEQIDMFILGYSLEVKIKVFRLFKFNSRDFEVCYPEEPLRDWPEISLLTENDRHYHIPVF
# Method in brief: as §1
# OTUB1 = OTUB1 (UniProt Q96FW1)
# Method in brief: as §1
# OTUD4 = biological target: T4, OTUD4 (UniProt Q01804)
# T4 sequence (whole entry): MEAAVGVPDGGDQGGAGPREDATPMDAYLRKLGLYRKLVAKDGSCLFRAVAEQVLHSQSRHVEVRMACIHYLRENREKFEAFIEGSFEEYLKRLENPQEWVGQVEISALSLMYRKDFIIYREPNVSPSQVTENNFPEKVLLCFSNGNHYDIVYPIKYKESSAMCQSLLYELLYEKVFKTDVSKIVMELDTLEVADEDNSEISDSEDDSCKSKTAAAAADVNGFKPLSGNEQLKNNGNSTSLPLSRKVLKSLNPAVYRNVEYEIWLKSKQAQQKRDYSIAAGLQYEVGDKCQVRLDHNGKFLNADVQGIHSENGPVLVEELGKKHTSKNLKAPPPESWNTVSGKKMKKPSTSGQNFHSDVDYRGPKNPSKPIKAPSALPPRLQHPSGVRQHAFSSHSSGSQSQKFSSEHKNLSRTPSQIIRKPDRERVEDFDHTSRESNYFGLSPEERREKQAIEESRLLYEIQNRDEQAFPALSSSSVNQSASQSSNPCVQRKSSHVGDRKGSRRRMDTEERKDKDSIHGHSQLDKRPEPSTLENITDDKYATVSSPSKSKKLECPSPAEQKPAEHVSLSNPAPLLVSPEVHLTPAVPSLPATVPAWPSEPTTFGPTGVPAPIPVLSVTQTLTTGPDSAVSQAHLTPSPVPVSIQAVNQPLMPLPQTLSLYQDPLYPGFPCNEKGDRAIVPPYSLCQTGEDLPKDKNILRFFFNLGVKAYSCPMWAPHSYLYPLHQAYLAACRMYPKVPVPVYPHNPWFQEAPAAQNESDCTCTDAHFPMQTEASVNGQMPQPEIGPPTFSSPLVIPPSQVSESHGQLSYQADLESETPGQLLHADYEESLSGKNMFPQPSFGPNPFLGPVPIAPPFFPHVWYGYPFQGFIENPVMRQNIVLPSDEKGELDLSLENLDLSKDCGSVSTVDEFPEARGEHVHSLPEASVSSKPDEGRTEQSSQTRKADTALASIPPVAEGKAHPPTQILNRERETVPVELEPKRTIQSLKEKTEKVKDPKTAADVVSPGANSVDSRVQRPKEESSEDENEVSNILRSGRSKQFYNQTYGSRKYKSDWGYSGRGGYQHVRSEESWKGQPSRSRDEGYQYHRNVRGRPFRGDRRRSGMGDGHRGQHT
# Method in brief: as §1
# OTUD5 = biological target: T5, OTUD5 (UniProt Q96G74)
# T5 sequence (whole entry): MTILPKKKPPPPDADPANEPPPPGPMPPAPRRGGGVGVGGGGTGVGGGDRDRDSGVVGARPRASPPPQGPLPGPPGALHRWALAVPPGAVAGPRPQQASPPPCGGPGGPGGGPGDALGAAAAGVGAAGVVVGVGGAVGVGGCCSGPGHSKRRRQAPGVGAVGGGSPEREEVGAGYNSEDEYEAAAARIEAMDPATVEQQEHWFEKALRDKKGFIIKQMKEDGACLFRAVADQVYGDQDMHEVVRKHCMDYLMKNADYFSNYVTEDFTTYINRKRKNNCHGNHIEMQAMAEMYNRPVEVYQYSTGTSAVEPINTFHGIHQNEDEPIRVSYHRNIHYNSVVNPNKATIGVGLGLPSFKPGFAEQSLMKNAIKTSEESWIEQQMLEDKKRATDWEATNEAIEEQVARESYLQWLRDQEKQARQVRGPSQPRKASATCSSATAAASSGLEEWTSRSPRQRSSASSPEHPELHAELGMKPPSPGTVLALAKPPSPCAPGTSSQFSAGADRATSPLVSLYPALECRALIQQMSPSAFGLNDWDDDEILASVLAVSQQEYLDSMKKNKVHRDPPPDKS
# Method in brief: as §1
# EIF3F, sequence (O00303 whole entry): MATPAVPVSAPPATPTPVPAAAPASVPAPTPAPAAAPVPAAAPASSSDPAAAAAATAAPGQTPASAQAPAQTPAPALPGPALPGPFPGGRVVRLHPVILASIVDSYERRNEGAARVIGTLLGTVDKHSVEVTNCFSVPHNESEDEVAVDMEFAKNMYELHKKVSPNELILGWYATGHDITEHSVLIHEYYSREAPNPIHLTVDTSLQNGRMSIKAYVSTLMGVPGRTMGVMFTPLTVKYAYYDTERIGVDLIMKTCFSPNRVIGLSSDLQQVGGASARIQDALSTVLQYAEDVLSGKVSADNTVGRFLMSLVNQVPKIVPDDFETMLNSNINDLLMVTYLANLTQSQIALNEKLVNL
# ATXN3, sequence (P54252 whole entry): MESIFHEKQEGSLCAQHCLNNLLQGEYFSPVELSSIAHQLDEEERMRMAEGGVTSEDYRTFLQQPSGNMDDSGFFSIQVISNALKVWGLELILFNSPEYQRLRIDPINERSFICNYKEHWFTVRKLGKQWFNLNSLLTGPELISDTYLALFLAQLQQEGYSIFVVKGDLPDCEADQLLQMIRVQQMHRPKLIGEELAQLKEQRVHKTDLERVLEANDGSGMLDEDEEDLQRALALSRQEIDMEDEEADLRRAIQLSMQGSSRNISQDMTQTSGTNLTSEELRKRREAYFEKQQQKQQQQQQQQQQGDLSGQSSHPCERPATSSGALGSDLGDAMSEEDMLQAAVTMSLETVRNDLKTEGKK
# EIF3H, sequence (O15372 whole entry): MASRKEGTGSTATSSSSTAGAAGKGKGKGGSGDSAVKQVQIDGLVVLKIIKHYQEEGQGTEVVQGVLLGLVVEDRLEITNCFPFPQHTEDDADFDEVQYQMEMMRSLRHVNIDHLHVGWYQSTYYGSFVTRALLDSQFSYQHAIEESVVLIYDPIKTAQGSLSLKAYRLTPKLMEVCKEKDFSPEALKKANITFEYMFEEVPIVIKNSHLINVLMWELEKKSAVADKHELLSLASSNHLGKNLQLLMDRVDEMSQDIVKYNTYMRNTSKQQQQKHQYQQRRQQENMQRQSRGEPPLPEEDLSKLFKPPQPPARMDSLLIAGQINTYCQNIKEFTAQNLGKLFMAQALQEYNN
# OTUB1, sequence (Q96FW1 whole entry): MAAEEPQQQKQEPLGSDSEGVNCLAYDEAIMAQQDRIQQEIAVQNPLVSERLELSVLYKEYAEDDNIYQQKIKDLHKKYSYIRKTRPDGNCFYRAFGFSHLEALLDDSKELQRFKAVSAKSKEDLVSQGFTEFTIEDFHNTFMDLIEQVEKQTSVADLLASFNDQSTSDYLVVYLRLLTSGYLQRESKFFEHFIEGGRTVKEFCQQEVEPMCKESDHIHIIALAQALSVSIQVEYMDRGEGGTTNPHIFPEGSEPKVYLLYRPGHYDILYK
compound,measurement,setting,value
O=C(CCl)NC1CCS(=O)(=O)c2ccccc21 (centres undefined),log2 ratio of Biotin-Ahx-Ub-VS probe labelling,ALG13,-0.299
same,log2 ratio of Biotin-Ahx-Ub-VS probe labelling,ATXN3,-0.496
same,log2 ratio of Biotin-Ahx-Ub-VS probe labelling,BAP1,-2.77 (active)
same,log2 ratio of Biotin-Ahx-Ub-VS probe labelling,EIF3F,-0.00472
same,log2 ratio of Biotin-Ahx-Ub-VS probe labelling,EIF3H,-0.0327
same,log2 ratio of Biotin-Ahx-Ub-VS probe labelling,FAM105A,-0.0548
same,log2 ratio of Biotin-Ahx-Ub-VS probe labelling,OTUB1,0.0659
same,log2 ratio of Biotin-Ahx-Ub-VS probe labelling,OTUD4,-1.76 (active)
same,log2 ratio of Biotin-Ahx-Ub-VS probe labelling,OTUD5,-0.271
